PubChem BioAssay (NCATS)
Unmarked numbers belong to inactive results. The source made the active and inactive calls. The call rests on the fitted dose curve; in most records, active means well fitted activation curve with a large enough effect; inconclusive means small, poorly fitted or top-dose-only effect; inactive means flat fitted curve, though single readings scatter.

assay: Confirmation and Secondary Assay for Modulators of Hemoglobin Beta Chain Splicing at IVS2 705 locus (AID 930); details: HeLa EGFP-705 splicing reporter, GFP fluorescence, 48 h; series mostly up to 38.3 µM; activation: at the top concentration; further: % of control where 0% means no effect
Description: NIH Chemical Genomics Center [NCGC] NIH Molecular Libraries Screening Centers Network [MLSCN] MLSCN Grant: 1 X01 MH080684-01 PI Name: Dr. Ryszard Kole NCGC Assay Overview: Modulation of Alternative Splicing as Therapy Abnormal splicing is associated with a number of diseases, including cancer and genetic diseases such as cystic fibrosis, muscular dystrophy and beta-thalassemia. Alteration of disease associated splicing patterns provides a promising target for treatment. […] Mutations in the second intron of the b-globin gene at positions 654 or 705 are clinically relevant and cause mis-splicing which results in an out of frame gene product. […] EGFP-705 HeLa Cells as screen system. HeLa cell lines were stably transfected with a construct in which the EGFP (enhanced green fluorescent protein) cDNA was interrupted by the second intron of the beta-globin gene (IVS2-705). The ISV2 intron contains mutations which cause mis-splicing of EGFP and premature termination of EGFP which results in a nonfluorescent protein product. […] Expression of the transgene was driven by the CMV promoter. We concluded that a low molecular weight compound, which restored correct splicing of intron 2 would also generate functional EGFP protein, resulting in a fluorescent signal. Thus, the HeLa cells that express the EGFP-705 construct can be used for validation of splice site specificity of compounds identified in primary screening of the ISV2 654 construct.
NCGC Assay Protocol Summary: Confirmatory Screening. Freshly thawed HeLa EGFP-705 cells were seeded in 5 ul of optimem media (Invitrogen) containing 2 % fetal calf serum (Hyclone) and 1x penicillin/streptomycin (Invitrogen) at a concentration of 500 cells per well in 1536-well plates. Cells were incubated overnight at 37C in 5% CO2. The next day, cells were treated with DMSO, 500 nM antisense ISV2 654 PNA control oligo, or library compound and allowed to grow at 37C in 5% CO2 for 2 days. The PNA oligo blocked the mutation site in the intron and allowed proper (wild type) splicing to occur, resulting in full length EGFP expression and also allowed for optimization of the assay parameters. Plates were read in the Acumen Explorer (TTP Labtech) using 488 nm laser excitation and 500-520 nm emission PMT filter in a 1 x 8 uM capture mode. Fluorescnet objects ranging in size from 5 to 250 uM were measured and the total peak GFP intensity for each well was used for data analysis. Keywords: Thalassemia, beta-thalassemia, beta-globin, EGFP, ISV2 654, ISV2 705, SSO, PNA, antisense, splicing, MLSMR, MLSCN, NIH Roadmap, qHTS, NCGC

| SMILES | activation | outcome |
| --- | --- | --- |
| COc1ccccc1-c1nc(NCc2cnc(C)cn2)c2ccccc2n1 | 2.04% |  |
| Cc1noc(C)c1-c1ccc2ncnc(NC3CC3)c2c1 | 0.0646% |  |
| CC1(C)SC2C(NC(=O)Cc3ccccc3)C(=O)N2C1C(=O)O (stereo not given) | -0.626% [at 46.1 µM] |  |
| COc1ccc(CNc2ncncc2-c2ccc3c(c2)OCO3)c(OC)c1 | 3.07% |  |
| Nc1c2ccccc2nc2ccccc12 (tested in a mixture with another compound) | 1.1% [at 46.1 µM] |  |
| Cc1cnc(CNc2ccnc(-c3ccc(C(=O)N(C)C)cc3)n2)cn1 | -0.0571% |  |
| CN(C)C(=O)c1ccc(-c2ccc3ncnc(NC4CCNCC4)c3c2)cc1 | -0.294% |  |
| CNc1ncnc2ccc(-c3cccc(NS(C)(=O)=O)c3)cc12 | -0.166% |  |
| COC(=O)CCCOc1ccc(Cl)cc1Cl | -0.1% |  |
| COC(=O)C1OC(=O)C2OC23[C@]2(C)C(O)CC4C(C)(C)C(OC(C)=O)CC(OC(C)=O)[C@@]4(C)C2CC[C@@]13C (stereo not given in full) |  | inactive |
| c1cncc(-c2nc(NCCN3CCOCC3)c3ccccc3n2)c1 | 0.21% |  |
| CN(Cc1ccco1)c1ccnc(-c2ccoc2)n1 | -0.371% |  |
| Cc1cccc(CNc2ncnc3ccc(-c4ccccc4C#N)cc23)c1 | 0.379% |  |
| C=C(NC(=O)C(=C)NC(=O)c1csc(C2=NC3c4csc(n4)C4NC(=O)c5csc(n5)C(C(C)(O)C(C)O)NC(=O)C5CSC(=N5)C(=CC)NC(=O)C(C(C)O)NC(=O)c5csc(n5)C3(CC2)NC(=O)C(C)NC(=O)C(=C)NC(=O)C(C)NC(=O)C(C(C)CC)NC2C=Cc3c(C(C)O)cc(nc3C2O)C(=O)OC4C)n1)C(N)=O (stereo not given) | 6.8% [at 46.1 µM] |  |
| N=c1ccn2c(n1)OC1C(O)C(CO)OC12 (stereo not given) |  | inactive |
| COc1cccc(-c2nc(NCc3cnc(C)cn3)c3ccccc3n2)c1 | 0.988% |  |
| COc1ccccc1CNc1nc(-c2ccccc2CN(C)C)nc2ccccc12 | 1.1% |  |
| CNc1ncnc2ccc(-c3ccccc3OC)cc12 | 0.0473% |  |
| COc1c(O)cc2oc3cc(O)c(CC=C(C)C)c(O)c3c(=O)c2c1CC=C(C)C |  | inactive |
| COc1ccccc1CNc1cc(-c2cccc(NS(C)(=O)=O)c2)ncn1 | 0.555% |  |

| SMILES | activation | outcome |
| --- | --- | --- |
| Cc1ccccc1-c1nc(-n2ccnc2)c2ccccc2n1 | 1.77% |  |
| Cc1cccc(CNc2cc(-c3ccccc3C)ncn2)c1 | 0.795% |  |
| COc1ccccc1CNc1nc(-c2ccc(N(C)C)cc2)nc2ccccc12 | 0.331% |  |
| O=C(O)c1cc(=O)c2cccc(O)c2[nH]1 | 0.668% [at 46.1 µM] |  |
| CC(=O)Oc1ccccc1C(=O)Oc1ccccc1C(=O)O | 4.22% [at 46.1 µM] |  |
| CN(C)Cc1ccccc1-c1nccc(NCc2cccs2)n1 | 0.739% |  |
| CCC(=O)OC1CCC2C3CCc4cc(O)ccc4C3CC[C@]12C (stereo not given in full) | -0.979% [at 46.1 µM] |  |
| Cc1cccc(CNc2cc(-c3cccnc3)ncn2)c1 | 0.584% |  |
| COc1ccccc1-c1cncnc1NCc1cccc(C)c1 | 1.14% |  |
| COc1cc(-c2coc3cc(OCc4ccccc4)c(OC)c(O)c3c2=O)cc(O)c1OC | 1.01% [at 46.1 µM] |  |
| c1cncc(CNc2nc(-c3ccc4c(c3)OCO4)nc3ccccc23)c1 | 0.411% |  |
| C[N+](C)(C)CC(O)CC(=O)O (stereo not given) | -0.791% [at 46.1 µM] |  |
| C#C[C@]1(O)CCC2C3CCC4=C(CCC(=O)C4)C3CC[C@@]21C (stereo not given in full) | 2.74% [at 46.1 µM] |  |
| CN(C)c1ccc(-c2nc(NC3CCNCC3)c3ccccc3n2)cc1 | 0.0936% |  |
| Cc1cccc2c3c(ccc12)C1=C(C(=O)C3=O)C(C)CO1 (stereo not given) | 0.618% |  |
| Cc1cnc(CNc2nc(-c3ccc(N(C)C)cc3)nc3ccccc23)cn1 | -0.335% |  |
| O=c1c(O)c(-c2ccc(O)c(O)c2)oc2c(OC3OC(CO)C(O)C(O)C3O)c(O)cc(O)c12 (stereo not given) | 0.267% [at 46.1 µM] |  |
| Nc1ccn(C2OC(CO)C(O)C2O)c(=O)n1 (stereo not given) |  | inactive |
| c1ccc2c(N3CCNCC3)nc(-c3ccoc3)nc2c1 | 1.72% |  |
| Cc1[nH]ccc2c1[nH]c1cc(=O)ccc12 | 5.07% [at 46.1 µM] |  |
